{
  "source": "PubChem BioAssay (Tox21)",
  "note": "Results filed as inconclusive are left out. Unmarked numbers belong to inactive results. Calls come from the whole dose curve. % is set by controls: 0 for no effect and ±100 for the full control effect.",
  "data": [
    {"test_system": "estrogen-related receptor alpha (ERRalpha) with PGC-1alpha coactivator, human", "test": "qHTS assay to identify small molecule antagonists of the estrogen related receptor signaling pathway with the pleiotropic PPARgamma coactivator (PGC) (AID 1224821);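 note: lower luminescence signal means antagonism of PGC/ERR signalling; nearly all actives have a fitted effect of over 50% in size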", "conditions": "ERR/PGC reporter cell line, luciferase, antagonist mode; series mostly up to 46.1 µM; activity change, negative = inhibition: at the top concentration", "excerpt": "National Center for Advancing Translational Sciences [NCATS]\nNIH Chemical Genomics Center [NCGC]\nU.S. Environmental Protection Agency [EPA]\nNational Institutes of Environmental Health Sciences [NIEHS]\nNational Toxicology Program [NTP]\nU.S. Food and Drug Administration [FDA]\nEstrogen related receptors (ERRs), the first orphan nuclear receptors discovered, play an important role in the control of cellular energy metabolism. ERRs are required for high-energy production in response to the environmental challenges. The pleiotropic PPARgamma coactivator (PGC) is a major partner of ERR and a key regulator in energy homeostasis. Together they have been implicated in the etiology of metabolic disorders such as Type 2 diabetes and metabolic syndrome. ERR-alpha was also identified as an adverse marker for breast cancer progression; ERR-alpha-positive tumors have a poor prognosis. To screen and to identify environmental compounds that perturb the ERR and PGC/ERR signaling pathways could provide valuable information for potential therapeutic or preventive measures in the treatment of metabolic disease. For identifying PGC/ERR antagonists, PGC/ERR cell line (provided by NTP) has been used to screen LOPAC library.\nTox21 Assay Protocol Summary:\nThe PGC/ERR cells were dispensed at 2,000 cells/5 ul/well in 1536-well white plates using a Multidrop dispenser. After the assay plates were incubated at a 37 C/5% CO2 incubator for 6 hours, 23 nL of compounds dissolved in DMSO, positive and negative controls or DMSO only was transferred to the assay plate by a pin tool. The plates were incubated at 37 C for 18 hours. 4 ul/well of One-Glo reagent was added into the assay plates using a Flying Reagent Dispenser. After 30 min incubation at room temperature, the luminescence intensity in the plates was measured using a ViewLux plate reader.", "units": {"activity change, negative = inhibition": "%"}, "values": [
      {"smiles": "CC(=O)CCCCn1c(=O)c2c(ncn2C)n(C)c1=O", "activity change, negative = inhibition": 9.68},
      {"smiles": "COc1ccc2c(c1OC)C(=O)O[C@@H]2[C@H]1c2c(cc3c(c2OC)OCO3)CCN1C", "activity change, negative = inhibition": 8.13},
      {"smiles": "O=C(NCCN1CCOCC1)c1ccc(Cl)cc1", "activity change, negative = inhibition": 0.287},
      {"smiles": "NCCS", "activity change, negative = inhibition": 4.36},
      {"smiles": "NC(CO)C(=O)NNCc1ccc(O)c(O)c1O", "note": "(stereo not given)", "activity change, negative = inhibition": -9.78},
      {"smiles": "Cc1cccc(C)c1OCC(C)N", "note": "(stereo not given)", "activity change, negative = inhibition": 9.67},
      {"smiles": "COc1ccc(C2CNC(=O)C2)cc1OC1CCCC1", "note": "(stereo not given)", "activity change, negative = inhibition": 4.02},
      {"smiles": "CCN(CC)CC(=O)Nc1c(C)cccc1C", "activity change, negative = inhibition": 11},
      {"smiles": "COC(=O)[C@@H]1[C@H]2C[C@H]3c4[nH]c5ccccc5c4CCN3C[C@@H]2CC[C@@H]1O", "activity change, negative = inhibition": 8.44},
      {"smiles": "C[C@@H](O)[C@H]1C(=O)N2C(C(=O)O)=C(SCCN=CN)C[C@H]12", "activity change, negative = inhibition": 0.818}
    ]}
  ]
}
